The structures appear in SMILES notation. Calls of active or inactive are those of the source.

This assay is described as follows: changes in parasitized red cell lysis, either direction – P. falciparum Indochina, OD700, 3 h, PSAC antagonist project, primary screen (AID 1156). The conditions noted are these: P. falciparum-infected erythrocytes, osmotic lysis, higher = more signal, called active from +8 up or from −8 down.
Regarding `O=C(CS)NCCCCCNC(=O)[C@@H]1C[C@@H]2C(=O)NCC(=O)N2[C@@H]1c1cccc(OCCO)c1`, the z-score was -1.32 (inactive).

On to `O=C(CS)NCCCCCNC(=O)[C@H]1C[C@H]2C(=O)NCC(=O)N2[C@H]1c1cccc(OCCO)c1`, for which the z-score was -4 (inactive).

Turning to `CN(C)CCCCNC(=O)[C@@H]1C[C@@H]2C(=O)N[C@@H](CCCCN)C(=O)N2[C@@H]1c1ccc(O)cc1`, the z-score is -0.079 (inactive).

Regarding `COc1ccc(CCNC(=O)[C@@]2(C)c3ccccc3C(=O)N(c3ccc(C)cn3)[C@H]2c2ccc(CO)cc2)cc1`, the z-score was 0.825 (inactive).

Take `O=C(NCCN1CCOCC1)[C@@H]1c2ccccc2C(=O)N(Cc2cc(C(F)(F)F)cc(C(F)(F)F)c2)[C@H]1c1ccc(CO)cc1`: the z-score was 0.591 (inactive).

Consider `O=C(NCc1ccccc1)[C@@H]1c2ccccc2C(=O)N(C2Cc3ccccc3C2)[C@H]1c1ccc(CO)cc1`, for which the z-score was -0.0549 (inactive).

Consider `COCCOC(=O)N1C(=O)[C@@]2(c3cc(C#CC4(O)CCCCCC4)ccc31)[C@H](C(=O)Nc1nc3ccccc3s1)[C@H]1C(=O)O[C@H](c3ccccc3)[C@H](c3ccccc3)N1[C@@H]2c1ccccc1OCCO`, for which the z-score was 0.895 (inactive).

Consider `CC1CC/C=C\[C@H]2OC34C=CCN(c5ccc6ccccc6c5)C(=O)[C@H]3N(CCO)C(=O)[C@@H]4C2C(=O)O1` (stereo not given in full), for which the z-score was 0.15 (inactive).

As to `O=C1O[C@@H](c2ccccc2)[C@@H](c2ccccc2)N2[C@@H](c3ccc(OCCO)cc3)[C@]3(C(=O)Nc4ccc(C#CCCO)cc43)[C@@H](C(=O)NC[C@H](O)c3ccccc3)[C@H]12`, the z-score is 1.53 (inactive).

`O=C1OCCC/C=C\[C@H]2OC34C=CCN(c5ccc6ccccc6c5)C(=O)[C@H]3N(CCCCCO)C(=O)[C@@H]4C12` (stereo not given in full): the z-score is -0.455 (inactive).

`CC(C)CNC(=O)[C@@]1(Cc2ccccc2I)c2ccccc2C(=O)N(Cc2ccccc2C(F)(F)F)[C@H]1c1ccc(CO)cc1`: the z-score is 0.649 (inactive).

Regarding `C#CCOc1ccc(C[C@@H](C(=O)OC)N(CC#C)[C@@H](/C=C/C2CC2)[C@H](O)Cc2ccccc2)cc1`, the z-score is -0.173 (inactive).

For the molecule `CCOC(=O)[C@H]1C/C=C/C[C@H](C(=O)OCC)C(=O)O[C@H]2[C@@H](OC)O[C@H](CO)[C@@H](OC(=O)c3ccc(Br)cc3)[C@@H]2OC1=O`, the z-score is -0.128 (inactive).

For the molecule `O=C1[C@@]23C=C(Br)[C@H](C[C@@H]2COC3)[C@]12CO2`, the z-score was -0.103 (inactive).

Turning to `O=C1NC(=O)C2C1C=CC(C(O)c1ccc(-c3ccccc3)s1)N2Nc1ccc(Cl)cc1Cl` (stereo not given), the z-score was -0.666 (inactive).

On to `C=C(C(=O)CC[C@H](OC(C)=O)c1ccccc1OCCO)C(C)C`, for which the z-score is -4.78 (inactive).

`O=C1C2C=CC(C(O)COCc3ccccc3)N(Nc3ccc([N+](=O)[O-])cc3)C2C(=O)N1c1ccccc1` (stereo not given): the z-score is -0.214 (inactive).

Turning to `COCC(=C=CC[C@H](O)c1cccc(OCCO)c1)CCO`, the z-score was 0.104 (inactive).

As to `NCCCCCCNC(=O)[C@H]1C[C@H]2C(=O)N[C@@H](Cc3ccccc3)C(=O)N2[C@H]1c1cccc(OCCO)c1`, the z-score was 2.3 (inactive).

As to `CCCCCN1CC=CC23O[C@@H]4C=CCOC(=O)[C@@H]4[C@H]2C(=O)N(C(C)CO)[C@@H]3C1=O` (stereo not given in full), the z-score was 0.136 (inactive).

In the case of `CC(c1ccccc1)C(O)C1C=CC2C(=O)N(C)C(=O)C2N1NC(=O)OC(C)(C)C` (stereo not given), the z-score was -0.344 (inactive).

With `COCCCNC(=O)[C@@H]1c2ccccc2C(=O)N(Cc2ccccc2)[C@H]1c1ccc(CO)cc1`, the z-score was 0.239 (inactive).

`COCCOC(=O)N1C(=O)[C@@]2(c3cc(C#CCCO)ccc31)[C@H](c1ccc(OCCO)cc1)N1[C@H](c3ccccc3)[C@H](c3ccccc3)OC(=O)[C@H]1[C@@H]2C(N)=O`: the z-score is 0.136 (inactive).

For `COc1ccc(C(=O)Nc2ccc(CN3C(=O)[C@]4(O[C@H](CC(=O)N5CCC[C@H]5CO)[C@@H]([Si](C)(C)c5ccc(OC)cc5)[C@@H]4C)c4ccccc43)cc2)cc1`, the z-score is -0.749 (inactive).

Consider `C=CC[C@]1(C(N)=O)COC(c2ccc(OCCCO)cc2)=N1`, for which the z-score was 0.111 (inactive).

Turning to `COC(=O)[C@@]1(Cc2ccccc2)[C@H]2c3cc(C(=O)N(C)C)n(CCc4c[nH]c5ccc(O)cc45)c3C[C@H]2CN1C(=O)c1ccccc1`, the z-score is 0.102 (inactive).

For `COc1ccc(C#Cc2ccc3c(c2)[C@]2(C(=O)N3)[C@H](c3ccc(O)cc3)N3[C@H](c4ccccc4)[C@H](c4ccccc4)OC(=O)[C@H]3[C@@H]2C(=O)N2CCc3cc(OC)c(OC)cc3C2)cc1`, the z-score was -0.205 (inactive).

Regarding `O=C1OCCC=C[C@H]2OC34C=CCN(Cn5nnc6ccccc65)C(=O)[C@H]3N(CCO)C(=O)[C@@H]4C12` (stereo not given in full), the z-score is 1.08 (inactive).

For the molecule `CC(C)Cc1ccc(CN2CC[C@@H](N)C2)cc1`, the z-score was -0.285 (inactive).

As to `C[N+](C)(C)CCCCCCNC(=O)[C@H]1C[C@H]2C(=O)N[C@@H](Cc3ccccc3)C(=O)N2[C@H]1c1cccc(OCCO)c1`, the z-score was -1.42 (inactive).

`CO[C@H]1O[C@H](CO)[C@@H](OC(=O)Nc2ccc(Oc3ccccc3)cc2)[C@H](OC(=O)Nc2ccc3c(c2)OCO3)[C@@H]1OC(=O)Nc1ccc2c(c1)OCO2`: the z-score is 0.403 (inactive).

On to `C=C(CCCC)/C(=C/C[C@@H](OC(C)=O)c1ccccc1OCCO)c1cc(C(=O)OC)ccc1OC`, for which the z-score was 2.14 (inactive).

`C=CCC(OC(C)=O)[C@@H]1[C@@H](N(Cc2cc3ccccc3o2)C(=O)Cc2ccc(OC)cc2)c2cc(OCCCO)ccc2N1C(=O)c1ccc2ccccc2c1` (stereo not given in full): the z-score was 1.17 (inactive).

As to `O=C1C2C=CC(C(O)c3c(F)cccc3Cl)N(Nc3ccccc3F)C2C(=O)N1c1ccccc1` (stereo not given), the z-score is 0.303 (inactive).

In the case of `CN(C)C(=O)[C@]1(Cc2ccccc2)N=C(c2ccc(OCCCO)cc2)O[C@@H]1c1ccccc1N=[N+]=[N-]`, the z-score is 1.96 (inactive).

Values taken from PubChem BioAssay.
